According to article PMC4552634, “A New Set of Chemical Starting Points with Plasmodium falciparum Transmission-Blocking Potential for Antimalarial Drug Discovery” (PLoS ONE, 2015):
Where two headings read alike, the source gives them in different places. The campaign covered roughly 13,000 compounds. About 3,200 (25%) showed an effect of 50% or more. This is one part of the list.

Test system: P. falciparum stage V gametocytes
Parameters: BacTiter-Glo ATP luminescence viability of purified stage V gametocytes in 384-well plates, per cent inhibition versus DMSO
Conditions: 48 h, 5 µM, inhibitor

## CS(=O)(=O)c1ccc(-n2nc(C(F)(F)F)cc2-c2ccc(C=NOCC(=O)O)o2)cc1 [TCMDC-132015]
  % Inhibition: -3.43%

## COc1cc2nc(N3CCN(C(=O)c4ccco4)CC3)nc(NCc3ccccc3)c2cc1OC [TCMDC-132028]
  % Inhibition: 52.38%

## CC1CCCN1Cc1cccc(-c2ccc(C(=O)NCCOc3ccccc3)s2)c1 (centres unmarked) [TCMDC-133066]
  % Inhibition: -6.821%

## CN(C(=O)Nc1ccc(F)cc1)C1CCN(CCCCCNC(=O)/C=C/c2ccc(Cl)c(Cl)c2)CC1 [TCMDC-139492]
  % Inhibition: -6.373%

## Cc1cc(O)c(CNC2CCCCC2)cc1C [TCMDC-137589]
  % Inhibition: -0.1252%

## COC(=O)C(c1ccc(NC(=O)[C@H](CC(C)C)NC(=O)OC(C)(C)C)cc1)c1ccc(NC(=O)[C@H](CC(C)C)NC(=O)OC(C)(C)C)cc1 [TCMDC-131874]
  % Inhibition: -21.29%

## CCOc1cc(CC)ccc1C1CCN(CCN2CCC(CNC(=O)c3ccc(-c4ccc(C#N)cc4)cc3)CC2)CC1 [TCMDC-138847]
  % Inhibition: 107.7%

## Cc1c(CCC#N)c(NCc2ccccc2)n2c(nc3ccccc32)c1C#N [TCMDC-123759]
  % Inhibition: 74.35%

## c1ccc(Oc2ccc(Nc3ccnc(Nc4ccc(OCCN5CCCCC5)cc4)n3)cc2)cc1 [TCMDC-138583]
  % Inhibition: -73.3%

## O=C(/C=C/c1ccccc1O)N1CCC(CCN2CCC(c3c[nH]c4ccccc34)CC2)CC1 [TCMDC-139712]
  % Inhibition: 101.8%

## COc1ccc2ncc(F)c(CCN3C4CCC3CC(NCc3ccc5c(c3)OCCO5)C4)c2n1 (stereo not drawn) [TCMDC-135638]
  % Inhibition: 37.56%

## COc1ccc(Cl)c(CC2c3cc(O)c(Cl)cc3CCN2C)c1 (centres unmarked) [TCMDC-137168]
  % Inhibition: -67.78%

## N#Cc1ccc2c(c1)CCN(CCC1CCC(NC(=O)/C=C/c3c[nH]c4c(Br)cccc34)CC1)CC2 (stereo not drawn) [TCMDC-139672]
  % Inhibition: -4.951%

## O=C(NCc1ccccn1)C(c1cc2ccccc2o1)N1CCN(C(c2ccccc2)c2ccccc2)CC1 (stereo not drawn) [TCMDC-141024]
  % Inhibition: 9.637%

## Nc1cccc(-c2ccc3ccnc(N)c3c2)c1 [TCMDC-136762]
  % Inhibition: 21.07%

## NC(=O)c1cccc(Nc2nccc(Nc3ccc(Oc4ccc5ccccc5c4)cc3)n2)c1 [TCMDC-138600]
  % Inhibition: -22.11%

## COc1ccc2ncc(F)c(CCN3CC(O)C(CNCc4nc5c(cc4Cl)OCC(=O)N5)C3)c2n1 (centres unmarked) [TCMDC-136031]
% Inhibition
  % Inhibition: 24.96%

## COc1ccc(CCCCN2C(=O)C(c3ccccc3)(c3ccccc3)N=C2N)cc1 [TCMDC-136522]
  % Inhibition: -62.46%

## COc1ccc(-c2cccc(NC(=O)c3ccc(F)cc3)c2)cc1CNC(C)C [TCMDC-132608]
  % Inhibition: 77.83%

## NCC1CCCN1Cc1ccc(-c2cccc(-c3nc4ccc(C(F)(F)F)cc4[nH]3)c2)cc1 (centres unmarked) [TCMDC-132990]
  % Inhibition: 70.04%

## CC(C)(C(=O)Nc1ccc(C2CCC(NCC3CC3)CC2)c(Cl)c1)c1cccc(OC(F)F)c1 (centres unmarked) [TCMDC-134643]
  % Inhibition: 32%

## NC1CCN(Cc2ccc(-c3ccc(-c4nc5ccccc5[nH]4)cc3)cc2)C1.O=C(O)C(F)(F)F (centres unmarked) [TCMDC-133868]
  % Inhibition: 102.2%

## Cc1ccc(-c2noc(COc3ccccc3C(=O)NC3CCCC3)n2)cc1 [TCMDC-124748]
  % Inhibition: 47.39%

## CN(Cc1cccc(O)c1)C1CCN(c2cc(NC(=O)c3ccc(F)cc3)ccn2)CC1 [TCMDC-134965]
  % Inhibition: -26.89%

## Cc1cc(F)ccc1-c1nc(Nc2ccncc2)c2ccn(C)c2n1 [TCMDC-141231]
  % Inhibition: -13.59%

## CCCC1N=C(N)N=C(N)N1c1ccc(C)cc1 (centres unmarked) [TCMDC-131297]
  % Inhibition: 8.167%

## COC(=O)[C@@H](NC(=O)[C@@H](Nc1ccc(C#N)c2ccccc12)C(C)(C)C)c1ccc(O)cc1 [TCMDC-136607]
  % Inhibition: 78.97%

## CCn1ccc2c(N3CCCC3=O)cc(C(=O)N[C@@H](Cc3ccccc3)[C@H](O)CNC3CCCCC3)cc21 [TCMDC-135316]
  % Inhibition: 7.868%

## CN(C)c1ccc(C=CC(=O)NC(=O)c2ccccc2O)cc1 [TCMDC-125391]
  % Inhibition: 21.33%

## COC(=O)c1cccc(CNCc2ccc(-c3ccc(-c4nc5ccccc5[nH]4)s3)cc2)c1.O=C(O)C(F)(F)F [TCMDC-132945]
  % Inhibition: -1.704%

## C[C@@H]([C@@H](CCCc1ccc(Cl)cc1)C(=O)N[C@H](C(=O)Nc1cccnc1)C(C)(C)C)N(O)C=O [TCMDC-138383]
  % Inhibition: -4.065%

## COc1ccc2nccc([C@@H](O)CN3CCC(NCc4nc5c(cc4Cl)OCC(=O)N5)C(F)C3)c2c1 (some centres unmarked) [TCMDC-141722]
  % Inhibition: 15.19%

## CCN(CC)CCN(CCCc1ccc(-c2ccc(C(F)(F)F)cc2)cc1)C(=O)Cn1c(CCc2cccc(F)c2F)nc(=O)c2ccccc21 [TCMDC-141253]
  % Inhibition: 67.3%

## Cc1ccc(O)c(-c2cc(C(=O)Nc3ccc(S(=O)(=O)N4CCCC(C)C4)cc3)[nH]n2)c1 (stereo not drawn) [TCMDC-125202]
  % Inhibition: -32.7%

## CCC(C)C(COC(=O)c1cc(OC)c(OC)c(OC)c1)N(C)CCN(C)C(COC(=O)c1cc(OC)c(OC)c(OC)c1)C(C)CC (stereo not drawn) [TCMDC-131453]
  % Inhibition: 2.796%

## CC(CN1CCN(C)CC1)C(=O)Nc1ccc(-c2ccc(-c3nc4ccccc4[nH]3)cc2)cc1 (centres unmarked) [TCMDC-137148]
  % Inhibition: 72.16%

## CCn1cnc2c(Nc3cccc([N+](=O)[O-])c3)nc(N3CCC(N4CCCCC4)CC3)nc21 [TCMDC-124437]
  % Inhibition: 69.16%

## CCNS(=O)(=O)c1ccc(Oc2ccc([N+](=O)[O-])cc2)cc1 [TCMDC-137451]
  % Inhibition: -0.3916%

## CN1CCN(c2ccnc3ccc(NC(=O)Cc4ccc(OCc5ccccc5)cc4)cc23)CC1 [TCMDC-139349]
  % Inhibition: 24.22%

## COc1ccc(-n2cc(CNCCCn3ccnc3)c(-c3cccc(F)c3)n2)cc1 [TCMDC-124651]
  % Inhibition: 46.38%

## C(=NNc1cc(-c2ccccc2)nc2ccccc12)c1cccnc1 [TCMDC-142052]
  % Inhibition: -23.81%

## COc1ccc(Cc2c(Cl)nc3nc(N)nc(N)c3c2C)c(OC)c1OC [TCMDC-137688]
  % Inhibition: 14.16%

## Cc1cc(C(=O)Nc2ccc(-c3nc4ccccc4[nH]3)cc2)ccc1[N+](=O)[O-] [TCMDC-123604]
  % Inhibition: 62.44%

## O=C(Nc1ccc(Cn2ncc(N3CCCNCC3)c(Cl)c2=O)cc1)Nc1cccc(SC(F)(F)F)c1 [TCMDC-133321]
  % Inhibition: -32.98%

## CCn1c(-c2nonc2N)nc2c(-c3cccc(NC(=O)Nc4ccc(C(F)(F)F)cc4)c3)ncc(OCCCN)c21 [TCMDC-136179]
  % Inhibition: 115.3%

## CS(=O)(=O)NCCCNCc1cccc(-c2ccc(-c3nc4cc(C(F)(F)F)ccc4[nH]3)s2)c1.O=C(O)C(F)(F)F [TCMDC-133083]
  % Inhibition: -25.93%

## COc1ccc(-c2ccc(NC(=O)c3ccc(C#N)cc3)cc2)cc1CN1CCC(O)CC1 [TCMDC-132522]
  % Inhibition: -51.71%

## O=S(=O)(NCCCN1CCOCC1)c1ccc2nccc(Nc3ccc(Oc4ccccc4)cc3)c2c1 [TCMDC-138692]
  % Inhibition: -57.28%

## Cc1cccc2nc(-c3cccc(-c4ccc(C(=O)NCc5ccccc5S(C)(=O)=O)cc4)c3)[nH]c12 [TCMDC-132505]
  % Inhibition: 5.091%

## COCCNCc1cccc(-c2cc3nccc(Nc4ccc(Oc5ccccc5)cc4)c3cc2Cl)c1 [TCMDC-138461]
  % Inhibition: 14.84%
